# Data: paper PMC7862700, “An all-to-all approach to the identification of sequence-specific readers for epigenetic DNA modifications on cytosine”
# Experiments:
# Test in all cases: DAPPL (digital affinity profiling via proximity ligation, sequencing); 10 mM Tris-HCl pH 7.5, 50 mM NaCl, 1 mM DTT, 4% glycerol, room temperature, 30 min; GST-TFs on glutathione beads, 16-mer random dsDNA library, 0.1% formaldehyde crosslink after washing; high values mean tight binding
# FLI1 = molecular target: T1, FLI1 (Homo sapiens, UniProt Q01543 1-452); settings: protein: recombinant; tags: N-terminal GST; dsDNA, one strand shown
# T1 sequence: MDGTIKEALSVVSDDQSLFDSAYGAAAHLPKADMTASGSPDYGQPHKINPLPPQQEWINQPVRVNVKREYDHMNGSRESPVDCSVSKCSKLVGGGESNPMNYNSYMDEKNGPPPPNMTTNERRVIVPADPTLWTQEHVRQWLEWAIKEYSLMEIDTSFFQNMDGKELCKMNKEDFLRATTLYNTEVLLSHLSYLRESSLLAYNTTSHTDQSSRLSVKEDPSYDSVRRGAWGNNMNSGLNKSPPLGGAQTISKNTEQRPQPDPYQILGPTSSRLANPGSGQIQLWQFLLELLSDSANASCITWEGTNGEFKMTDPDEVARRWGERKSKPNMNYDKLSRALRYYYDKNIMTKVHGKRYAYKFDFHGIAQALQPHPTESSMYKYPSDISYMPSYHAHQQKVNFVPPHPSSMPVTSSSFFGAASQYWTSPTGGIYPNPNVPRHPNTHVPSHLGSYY
# Summary of the method: (§1)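 In yeast, human transcription factors were expressed with a GST fusion, then pulled down on glutathione beads and given DNA barcodes. Pooled with a tag-only sample, they were exposed to 200 nmole of a 16-mer random double-stranded DNA library (Tris/NaCl/DTT/glycerol buffer, room temperature, 30 min), washed, crosslinked with 0.1% formaldehyde, proximity-ligated using BsaI/T4 ligase for 1 h at 37 °C, PCR-amplified and read on an Illumina NextSeq500. Each hexamer's frequency of reads for a factor, divided by the matching frequency for the tag-only sample, gives the binding signal.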
# ELK1 = molecular target: T2, ELK1 (Homo sapiens, UniProt P19419 1-428); settings: protein: recombinant; tags: N-terminal GST; dsDNA, one strand shown
# T2 sequence: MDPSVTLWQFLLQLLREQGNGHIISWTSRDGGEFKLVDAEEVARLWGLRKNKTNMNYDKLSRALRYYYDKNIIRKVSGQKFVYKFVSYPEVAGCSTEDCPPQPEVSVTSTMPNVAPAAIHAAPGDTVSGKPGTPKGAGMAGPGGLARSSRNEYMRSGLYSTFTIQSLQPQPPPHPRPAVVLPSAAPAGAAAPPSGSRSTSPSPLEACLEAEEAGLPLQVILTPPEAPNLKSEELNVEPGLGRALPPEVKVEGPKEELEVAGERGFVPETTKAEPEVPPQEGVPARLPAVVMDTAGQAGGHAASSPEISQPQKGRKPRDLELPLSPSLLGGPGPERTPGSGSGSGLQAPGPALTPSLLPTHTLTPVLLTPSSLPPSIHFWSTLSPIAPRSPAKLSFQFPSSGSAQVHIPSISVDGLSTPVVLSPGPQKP
# Summary of the method: as §1
# GABPA = molecular target: T3, GABPA (Homo sapiens, UniProt Q06546 1-454); settings: protein: recombinant; tags: N-terminal GST; dsDNA, one strand shown
# T3 sequence: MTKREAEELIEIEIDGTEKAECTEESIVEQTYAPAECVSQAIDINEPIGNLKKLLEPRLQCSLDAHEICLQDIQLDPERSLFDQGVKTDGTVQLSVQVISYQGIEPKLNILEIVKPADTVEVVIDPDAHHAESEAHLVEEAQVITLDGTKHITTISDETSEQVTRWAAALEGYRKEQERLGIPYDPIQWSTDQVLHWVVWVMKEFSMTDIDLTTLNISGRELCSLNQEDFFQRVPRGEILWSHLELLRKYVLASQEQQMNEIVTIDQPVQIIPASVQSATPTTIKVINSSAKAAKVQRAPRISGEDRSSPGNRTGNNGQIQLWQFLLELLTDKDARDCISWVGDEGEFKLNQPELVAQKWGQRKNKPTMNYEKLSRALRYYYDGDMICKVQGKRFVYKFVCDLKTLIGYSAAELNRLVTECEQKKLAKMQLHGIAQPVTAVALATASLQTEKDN
# Summary of the method: as §1
# ERG = molecular target: T4, ERG (Homo sapiens, UniProt P11308 1-479); settings: protein: recombinant; tags: N-terminal GST; dsDNA, one strand shown
# T4 sequence: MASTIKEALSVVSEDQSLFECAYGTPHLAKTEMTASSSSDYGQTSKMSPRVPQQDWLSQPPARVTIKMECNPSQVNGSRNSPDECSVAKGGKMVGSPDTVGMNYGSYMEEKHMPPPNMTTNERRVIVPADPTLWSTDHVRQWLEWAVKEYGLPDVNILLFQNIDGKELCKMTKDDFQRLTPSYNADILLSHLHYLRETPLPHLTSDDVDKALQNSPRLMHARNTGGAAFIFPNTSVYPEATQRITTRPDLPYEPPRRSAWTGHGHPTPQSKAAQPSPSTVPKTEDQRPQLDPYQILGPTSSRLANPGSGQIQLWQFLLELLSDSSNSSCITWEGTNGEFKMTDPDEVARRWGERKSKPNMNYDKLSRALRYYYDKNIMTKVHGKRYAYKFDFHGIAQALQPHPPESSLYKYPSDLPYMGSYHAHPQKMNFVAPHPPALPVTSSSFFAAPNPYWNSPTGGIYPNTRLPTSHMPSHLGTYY
# Summary of the method: as §1
# ELF1 = ELF1 (Homo sapiens, UniProt P32519 1-619); settings: protein: recombinant; tags: N-terminal GST; dsDNA, one strand shown
# Summary of the method: as §1
# EHF = molecular target: T5, EHF (Homo sapiens, UniProt Q9NZC4 1-300); settings: protein: recombinant; tags: N-terminal GST; dsDNA, one strand shown
# T5 sequence: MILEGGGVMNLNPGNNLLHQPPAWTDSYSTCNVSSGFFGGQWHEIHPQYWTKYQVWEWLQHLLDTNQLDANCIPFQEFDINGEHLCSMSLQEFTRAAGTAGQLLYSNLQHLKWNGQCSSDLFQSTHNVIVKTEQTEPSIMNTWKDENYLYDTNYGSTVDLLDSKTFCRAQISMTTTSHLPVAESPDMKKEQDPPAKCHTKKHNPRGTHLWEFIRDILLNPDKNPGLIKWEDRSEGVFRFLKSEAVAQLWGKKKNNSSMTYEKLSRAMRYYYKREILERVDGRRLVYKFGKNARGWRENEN
# Summary of the method: as §1
# SPI1 = SPI1 (Homo sapiens, UniProt P17947 1-270); settings: protein: recombinant; tags: N-terminal GST; dsDNA, one strand shown
# Summary of the method: as §1
# SPIB = SPIB (Homo sapiens, UniProt Q01892 1-262); settings: protein: recombinant; tags: N-terminal GST; dsDNA, one strand shown
# Summary of the method: as §1
# ELK3 = molecular target: T6, ELK3 (Homo sapiens, UniProt P41970 1-407); settings: protein: recombinant; tags: N-terminal GST; dsDNA, one strand shown
# T6 sequence: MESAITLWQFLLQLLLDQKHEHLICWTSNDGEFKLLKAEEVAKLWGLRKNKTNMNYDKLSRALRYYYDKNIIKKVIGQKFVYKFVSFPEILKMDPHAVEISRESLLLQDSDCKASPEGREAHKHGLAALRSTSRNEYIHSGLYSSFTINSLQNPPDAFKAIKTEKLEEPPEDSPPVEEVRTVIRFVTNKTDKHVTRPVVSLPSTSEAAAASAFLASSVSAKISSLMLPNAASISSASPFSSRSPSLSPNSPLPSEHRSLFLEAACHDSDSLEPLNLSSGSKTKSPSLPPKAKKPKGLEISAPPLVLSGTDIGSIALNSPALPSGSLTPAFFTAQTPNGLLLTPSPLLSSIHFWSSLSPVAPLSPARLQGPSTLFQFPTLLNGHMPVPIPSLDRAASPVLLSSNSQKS
# Summary of the method: as §1
# FEV = molecular target: T7, FEV (Homo sapiens, UniProt Q99581 1-238); settings: protein: recombinant; tags: N-terminal GST; dsDNA, one strand shown
# T7 sequence: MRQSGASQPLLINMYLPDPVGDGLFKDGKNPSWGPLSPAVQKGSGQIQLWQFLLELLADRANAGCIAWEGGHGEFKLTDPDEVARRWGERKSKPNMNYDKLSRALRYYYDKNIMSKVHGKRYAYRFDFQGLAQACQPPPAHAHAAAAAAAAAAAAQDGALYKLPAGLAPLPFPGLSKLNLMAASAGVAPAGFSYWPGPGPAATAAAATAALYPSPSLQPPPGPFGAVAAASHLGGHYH
# Summary of the method: as §1
# ETV5 = ETV5 (Homo sapiens, UniProt P41161 1-510); settings: protein: recombinant; tags: N-terminal GST; dsDNA, one strand shown
# Summary of the method: as §1
# HSF1 = HSF1 (Homo sapiens, UniProt Q00613 1-529); settings: protein: recombinant; tags: N-terminal GST; chain copies: 3; dsDNA, one strand shown
# Summary of the method: as §1
# SPIC = molecular target: T8, SPIC (Homo sapiens, UniProt Q8N5J4 1-248); settings: protein: recombinant; tags: N-terminal GST; dsDNA, one strand shown
# T8 sequence: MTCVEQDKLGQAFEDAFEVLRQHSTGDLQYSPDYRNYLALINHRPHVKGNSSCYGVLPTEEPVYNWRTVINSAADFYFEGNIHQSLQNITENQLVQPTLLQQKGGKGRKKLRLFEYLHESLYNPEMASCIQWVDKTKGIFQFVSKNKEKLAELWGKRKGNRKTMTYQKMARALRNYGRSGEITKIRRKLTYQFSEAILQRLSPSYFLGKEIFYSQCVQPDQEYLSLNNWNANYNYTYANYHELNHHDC
# Summary of the method: as §1
# ELF4 = ELF4 (Homo sapiens, UniProt Q99607 1-663); settings: protein: recombinant; tags: N-terminal GST; dsDNA, one strand shown
# Summary of the method: as §1
# ELK4 = molecular target: T9, ELK4 (Homo sapiens, UniProt P28324-2 1-405); settings: protein: recombinant; tags: N-terminal GST; dsDNA, one strand shown
# T9 sequence: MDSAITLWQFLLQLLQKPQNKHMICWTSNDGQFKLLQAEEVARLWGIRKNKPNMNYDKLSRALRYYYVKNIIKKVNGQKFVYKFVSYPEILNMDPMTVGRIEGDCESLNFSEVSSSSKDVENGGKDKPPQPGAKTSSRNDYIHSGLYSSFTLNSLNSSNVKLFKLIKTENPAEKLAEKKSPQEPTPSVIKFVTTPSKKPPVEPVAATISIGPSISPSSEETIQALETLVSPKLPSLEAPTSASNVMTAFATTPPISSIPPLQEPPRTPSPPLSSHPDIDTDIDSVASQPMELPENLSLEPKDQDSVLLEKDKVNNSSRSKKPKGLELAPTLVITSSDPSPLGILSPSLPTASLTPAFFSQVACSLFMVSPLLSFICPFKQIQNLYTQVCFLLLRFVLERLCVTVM
# Summary of the method: as §1
# ETV2 = molecular target: T10, ETV2 (Homo sapiens, UniProt O00321 1-342); settings: protein: recombinant; tags: N-terminal GST; dsDNA, one strand shown
# T10 sequence: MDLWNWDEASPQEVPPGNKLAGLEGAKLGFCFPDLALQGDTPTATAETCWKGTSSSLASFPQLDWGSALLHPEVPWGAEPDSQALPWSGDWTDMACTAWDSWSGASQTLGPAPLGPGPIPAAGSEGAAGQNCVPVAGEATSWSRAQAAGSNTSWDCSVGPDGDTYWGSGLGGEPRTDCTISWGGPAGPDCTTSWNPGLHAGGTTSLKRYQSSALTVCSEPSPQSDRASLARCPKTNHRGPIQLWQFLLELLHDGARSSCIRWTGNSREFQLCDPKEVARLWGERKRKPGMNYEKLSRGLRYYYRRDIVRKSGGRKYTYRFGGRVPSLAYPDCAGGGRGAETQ
# Summary of the method: as §1
# ELF3 = molecular target: T11, ELF3 (Homo sapiens, UniProt P78545 1-371); settings: protein: recombinant; tags: N-terminal GST; dsDNA, one strand shown
# T11 sequence: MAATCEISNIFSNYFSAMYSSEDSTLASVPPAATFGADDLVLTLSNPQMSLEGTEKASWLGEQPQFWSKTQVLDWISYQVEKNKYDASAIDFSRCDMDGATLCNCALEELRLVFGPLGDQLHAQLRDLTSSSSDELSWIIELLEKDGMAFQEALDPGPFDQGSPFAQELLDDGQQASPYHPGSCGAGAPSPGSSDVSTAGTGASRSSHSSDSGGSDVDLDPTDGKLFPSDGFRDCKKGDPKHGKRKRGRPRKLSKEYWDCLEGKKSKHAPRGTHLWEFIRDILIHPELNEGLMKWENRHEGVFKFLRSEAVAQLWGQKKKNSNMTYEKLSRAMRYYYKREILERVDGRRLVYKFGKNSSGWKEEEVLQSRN
# Summary of the method: as §1
# CRX = CRX (Homo sapiens, UniProt O43186 1-299); settings: protein: recombinant; tags: N-terminal GST; dsDNA, one strand shown
# Summary of the method: as §1
# ETV1 = ETV1 (Homo sapiens, UniProt P50549 1-477); settings: protein: recombinant; tags: N-terminal GST; dsDNA, one strand shown
# Summary of the method: as §1
# Sequence of CRX (O43186 whole entry): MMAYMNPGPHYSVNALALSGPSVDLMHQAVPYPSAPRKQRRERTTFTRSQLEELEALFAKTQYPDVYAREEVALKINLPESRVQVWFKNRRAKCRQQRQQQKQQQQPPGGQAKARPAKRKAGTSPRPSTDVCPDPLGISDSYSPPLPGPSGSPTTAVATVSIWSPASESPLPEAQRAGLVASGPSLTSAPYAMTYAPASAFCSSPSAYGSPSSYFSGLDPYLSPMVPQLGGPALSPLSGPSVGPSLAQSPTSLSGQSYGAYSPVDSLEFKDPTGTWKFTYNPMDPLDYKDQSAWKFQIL
# Sequence of HSF1 (Q00613 whole entry): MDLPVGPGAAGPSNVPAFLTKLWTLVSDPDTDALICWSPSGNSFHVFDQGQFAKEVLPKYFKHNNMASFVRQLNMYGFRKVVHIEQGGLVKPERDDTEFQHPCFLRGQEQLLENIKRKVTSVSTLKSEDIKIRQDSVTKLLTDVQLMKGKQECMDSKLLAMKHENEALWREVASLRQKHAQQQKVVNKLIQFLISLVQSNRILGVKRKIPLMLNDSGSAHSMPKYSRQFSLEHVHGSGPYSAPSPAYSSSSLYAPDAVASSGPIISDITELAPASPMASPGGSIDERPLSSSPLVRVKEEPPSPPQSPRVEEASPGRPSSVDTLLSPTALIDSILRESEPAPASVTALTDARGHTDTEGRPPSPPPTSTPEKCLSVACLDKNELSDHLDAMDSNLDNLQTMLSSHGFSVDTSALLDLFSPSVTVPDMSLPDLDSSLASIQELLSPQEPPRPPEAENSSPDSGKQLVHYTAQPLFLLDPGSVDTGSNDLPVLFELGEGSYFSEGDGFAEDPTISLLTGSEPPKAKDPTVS
# Sequence of ELF1 (P32519 whole entry): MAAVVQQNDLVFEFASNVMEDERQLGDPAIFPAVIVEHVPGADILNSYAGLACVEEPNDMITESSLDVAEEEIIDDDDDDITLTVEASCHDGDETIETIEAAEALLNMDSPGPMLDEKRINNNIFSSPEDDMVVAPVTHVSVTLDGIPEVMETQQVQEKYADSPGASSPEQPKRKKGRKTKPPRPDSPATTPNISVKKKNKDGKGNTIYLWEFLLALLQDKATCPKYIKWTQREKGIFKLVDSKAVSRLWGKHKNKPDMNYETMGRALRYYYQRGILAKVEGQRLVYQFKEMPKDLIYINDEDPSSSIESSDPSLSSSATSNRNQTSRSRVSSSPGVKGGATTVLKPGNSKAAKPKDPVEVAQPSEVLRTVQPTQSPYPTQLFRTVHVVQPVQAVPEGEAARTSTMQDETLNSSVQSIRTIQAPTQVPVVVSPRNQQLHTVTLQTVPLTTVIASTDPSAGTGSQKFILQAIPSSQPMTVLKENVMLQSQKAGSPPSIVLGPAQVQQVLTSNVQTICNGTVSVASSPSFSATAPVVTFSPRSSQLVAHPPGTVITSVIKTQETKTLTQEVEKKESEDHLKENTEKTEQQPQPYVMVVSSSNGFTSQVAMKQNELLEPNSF
# Sequence of ETV1 (P50549 whole entry): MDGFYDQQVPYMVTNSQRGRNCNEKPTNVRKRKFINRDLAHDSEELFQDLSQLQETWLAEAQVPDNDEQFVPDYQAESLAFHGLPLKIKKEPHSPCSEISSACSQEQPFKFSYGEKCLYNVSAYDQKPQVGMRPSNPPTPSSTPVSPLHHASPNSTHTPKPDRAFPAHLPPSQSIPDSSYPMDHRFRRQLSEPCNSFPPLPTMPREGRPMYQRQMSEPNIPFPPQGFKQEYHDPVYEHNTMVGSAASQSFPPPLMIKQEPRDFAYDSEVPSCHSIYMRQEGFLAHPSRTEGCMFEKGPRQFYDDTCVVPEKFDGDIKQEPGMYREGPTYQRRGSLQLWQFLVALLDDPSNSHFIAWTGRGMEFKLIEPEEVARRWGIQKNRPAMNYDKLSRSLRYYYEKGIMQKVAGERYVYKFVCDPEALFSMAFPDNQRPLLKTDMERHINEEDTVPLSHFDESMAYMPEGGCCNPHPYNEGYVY
# Sequence of ETV5 (P41161 whole entry): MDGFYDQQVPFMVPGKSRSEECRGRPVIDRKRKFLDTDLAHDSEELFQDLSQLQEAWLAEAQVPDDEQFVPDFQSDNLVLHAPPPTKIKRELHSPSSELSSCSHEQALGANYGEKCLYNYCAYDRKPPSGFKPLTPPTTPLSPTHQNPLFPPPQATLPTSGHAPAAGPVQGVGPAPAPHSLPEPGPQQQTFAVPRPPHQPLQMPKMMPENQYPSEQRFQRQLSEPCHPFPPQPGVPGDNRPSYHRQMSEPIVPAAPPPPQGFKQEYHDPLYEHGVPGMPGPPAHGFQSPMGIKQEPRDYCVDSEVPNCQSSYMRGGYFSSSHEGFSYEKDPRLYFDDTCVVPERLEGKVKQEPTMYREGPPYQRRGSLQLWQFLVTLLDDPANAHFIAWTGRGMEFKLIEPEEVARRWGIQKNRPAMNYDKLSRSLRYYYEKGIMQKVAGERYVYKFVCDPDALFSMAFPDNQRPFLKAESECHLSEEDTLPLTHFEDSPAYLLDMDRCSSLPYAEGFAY
# Sequence of ELF4 (Q99607 whole entry): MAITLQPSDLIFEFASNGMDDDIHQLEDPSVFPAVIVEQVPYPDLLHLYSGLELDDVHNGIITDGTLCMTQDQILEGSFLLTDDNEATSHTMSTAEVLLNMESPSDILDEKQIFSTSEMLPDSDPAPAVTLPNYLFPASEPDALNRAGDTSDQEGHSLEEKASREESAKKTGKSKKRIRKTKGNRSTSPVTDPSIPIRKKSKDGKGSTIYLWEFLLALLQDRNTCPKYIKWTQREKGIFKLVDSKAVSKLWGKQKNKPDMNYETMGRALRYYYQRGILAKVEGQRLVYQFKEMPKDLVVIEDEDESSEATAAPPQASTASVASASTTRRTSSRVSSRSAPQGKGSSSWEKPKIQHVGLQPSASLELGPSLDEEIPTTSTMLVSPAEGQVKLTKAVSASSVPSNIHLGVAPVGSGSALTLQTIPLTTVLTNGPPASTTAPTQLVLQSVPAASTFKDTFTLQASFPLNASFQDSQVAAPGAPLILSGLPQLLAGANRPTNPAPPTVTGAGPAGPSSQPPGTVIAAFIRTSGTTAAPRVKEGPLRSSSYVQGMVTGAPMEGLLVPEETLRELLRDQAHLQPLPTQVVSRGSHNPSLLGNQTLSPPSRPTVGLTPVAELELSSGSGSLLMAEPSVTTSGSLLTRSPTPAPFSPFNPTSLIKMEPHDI
# Sequence of SPIB (Q01892 whole entry): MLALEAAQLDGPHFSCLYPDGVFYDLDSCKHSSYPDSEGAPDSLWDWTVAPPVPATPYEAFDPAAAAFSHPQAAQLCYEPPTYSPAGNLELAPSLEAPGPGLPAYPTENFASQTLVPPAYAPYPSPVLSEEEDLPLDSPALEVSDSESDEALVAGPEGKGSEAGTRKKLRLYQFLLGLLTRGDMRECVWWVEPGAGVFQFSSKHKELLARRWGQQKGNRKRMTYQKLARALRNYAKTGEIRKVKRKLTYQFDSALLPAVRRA
sequence,measurement,setting,value
CATCTT,binding signal,FLI1,"1.18 fold enrichment (6-mer frequency, TF over GST control)"
same,binding signal,ELK1,"1.27 fold enrichment (6-mer frequency, TF over GST control)"
same,binding signal,GABPA,"1.17 fold enrichment (6-mer frequency, TF over GST control)"
same,binding signal,ERG,"1.27 fold enrichment (6-mer frequency, TF over GST control)"
same,binding signal,ELF1,"1.25 fold enrichment (6-mer frequency, TF over GST control)"
same,binding signal,EHF,"1.2 fold enrichment (6-mer frequency, TF over GST control)"
same,binding signal,SPI1,"1.21 fold enrichment (6-mer frequency, TF over GST control)"
same,binding signal,SPIB,"1.21 fold enrichment (6-mer frequency, TF over GST control)"
same,binding signal,ELK3,"1.29 fold enrichment (6-mer frequency, TF over GST control)"
same,binding signal,FEV,"1.16 fold enrichment (6-mer frequency, TF over GST control)"
same,binding signal,ETV5,"1.21 fold enrichment (6-mer frequency, TF over GST control)"
same,binding signal,HSF1,"1.17 fold enrichment (6-mer frequency, TF over GST control)"
same,binding signal,SPIC,"1.11 fold enrichment (6-mer frequency, TF over GST control)"
same,binding signal,ELF4,"1.12 fold enrichment (6-mer frequency, TF over GST control)"
same,binding signal,ELK4,"1.31 fold enrichment (6-mer frequency, TF over GST control)"
same,binding signal,ETV2,"1.29 fold enrichment (6-mer frequency, TF over GST control)"
same,binding signal,ELF3,"1.23 fold enrichment (6-mer frequency, TF over GST control)"
same,binding signal,CRX,"1.33 fold enrichment (6-mer frequency, TF over GST control)"
same,binding signal,ETV1,"1.24 fold enrichment (6-mer frequency, TF over GST control)"
